# Measurements reported in PubChem BioAssay (NCI).
# Compounds without any hit were thinned out: in the full panel of roughly 79,000, 15% have a hit. Values without a mark were called inactive. Calls of active or inactive are those of the source. Rule as the data show it: active = growth inhibition above about 70%; inactive = the rest.
# How the values were obtained:
# [1] = NCI Yeast Anticancer Drug Screen. Data for the rad52 strain (AID 147);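 also: 0% = growth of vehicle-treated control cultures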; conditions: S. cerevisiae rad52 mutant growth inhibition, active compounds read high
# Procedure, shortened: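 Growth of repair-deficient yeast cells was compared between compound-treated and vehicle-treated cultures to give percent inhibition.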
# [2] = NCI Yeast Anticancer Drug Screen. Data for the wt1 strain (AID 149);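 also: 0% = growth of vehicle-treated wt1 cultures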; conditions: S. cerevisiae wt1 strain (SPY 50644) growth inhibition, active compounds read high
# Procedure, shortened: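 Using yeast strain wt1, compound-induced growth inhibition was determined against vehicle-treated cultures.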
# [3] = NCI Yeast Anticancer Drug Screen. Data for the rad50EPP+ strain (AID 151);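 also: 0% = growth of vehicle-treated control cultures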; conditions: S. cerevisiae rad50 mutant strain, active compounds read high
# Procedure, shortened: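 Measured: growth inhibition of rad50EPP+ yeast. Reference: vehicle-treated controls. Screen uses strains with defined genetic alterations in DNA damage repair or cell cycle control.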
# [4] = NCI Yeast Anticancer Drug Screen. Data for the mgt1 strain (AID 153); conditions: S. cerevisiae mgt1 mutant growth inhibition, active compounds read high
# Procedure, shortened: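 Compounds were applied to mgt1 mutant yeast, and growth was then compared against vehicle-treated control cultures to give percent inhibition.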
# [5] = NCI Yeast Anticancer Drug Screen. Data for the rad50 strain (AID 155);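 also: 0% = growth of vehicle-only cultures of the same strain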; conditions: S. cerevisiae rad50 strain growth inhibition, active compounds read high
# Procedure, shortened: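 Relative growth inhibition (compound vs vehicle) was measured in yeast with a defined repair-gene alteration.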
# [6] = NCI Yeast Anticancer Drug Screen. Data for the mec2-1 strain (AID 157); conditions: S. cerevisiae mec2-1 strain, active compounds read high
# Procedure, shortened: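 Compounds were applied to mec2-1 yeast cells. Their growth was then compared with that of vehicle-treated cultures to give growth inhibition.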
# [7] = NCI Yeast Anticancer Drug Screen. Data for the rad14 strain (AID 159);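 also: 0% = growth of vehicle-treated control cultures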; conditions: S. cerevisiae rad14 strain growth inhibition, active compounds read high
# Procedure, shortened: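 Screen for anticancer potential: a yeast strain altered in DNA damage repair is grown with compound, and reduced growth is quantified against vehicle controls.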
# [8] = NCI Yeast Anticancer Drug Screen. Data for the sgs1 mgt1 strain (AID 161);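 also: 0% = growth of cultures given vehicle only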; conditions: S. cerevisiae sgs1 mgt1 strain, active compounds read high
# Procedure, shortened: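 Yeast cells carrying a defined DNA-repair defect were exposed to test compounds. Growth inhibition was measured relative to vehicle-treated controls.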
# [9] = NCI Yeast Anticancer Drug Screen. Data for the CLN2oe strain (AID 163);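 also: 0% = growth of vehicle-only control cultures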; conditions: S. cerevisiae CLN2oe strain, active compounds read high
# Procedure, shortened: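 Cells of an engineered yeast line with disturbed cell-cycle regulation are treated with compound. Inhibition of growth is then calculated relative to the vehicle-treated reference.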
# [10] = NCI Yeast Anticancer Drug Screen. Data for the cln2 rad14 strain (AID 165);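 also: 0% = growth equal to vehicle treated cultures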; conditions: S. cerevisiae cln2 rad14 strain, active compounds read high
# Procedure, shortened: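 Strain: cln2 rad14 yeast, altered in cell cycle control and DNA damage repair. Read-out: growth inhibition vs vehicle.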
# [11] = NCI Yeast Anticancer Drug Screen. Data for the bub3 strain (AID 167); conditions: S. cerevisiae bub3 mutant strain, active compounds read high
# Procedure, shortened: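 Screening used yeast with an engineered genetic alteration affecting cell cycle control. Compound-exposed cultures were compared with vehicle cultures, and reduced growth was taken as inhibition.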
# [12] = NCI Yeast Anticancer Drug Screen. Data for the wt2 strain (AID 169);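 also: 0% = growth of vehicle-treated yeast cultures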; conditions: S. cerevisiae wt2 strain growth inhibition, active compounds read high
# Procedure, shortened: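 Growth of compound-treated yeast is measured and expressed as inhibition relative to vehicle-only controls.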
# [13] = NCI Yeast Anticancer Drug Screen. Data for the mlh1 strain (AID 171);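 also: 0% = growth of vehicle-treated control cultures of the same strain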; conditions: S. cerevisiae mlh1 strain growth inhibition, active compounds read high
# Procedure, shortened: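 Test agents were incubated with yeast bearing a defined DNA damage repair or cell cycle control alteration; values are growth inhibition normalised to vehicle-treated cultures.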
# [14] = NCI Yeast Anticancer Drug Screen. Data for the sgs1 strain (AID 173);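 also: 0% = growth of vehicle-only control cultures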; conditions: S. cerevisiae sgs1 mutant, active compounds read high
# Procedure, shortened: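 Strain with an altered DNA repair or cell cycle pathway exposed to compound. Growth then measured. Value = inhibition versus vehicle control.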
# [15] = NCI Yeast Anticancer Drug Screen. Data for the mlh1 rad18 strain (AID 175); conditions: S. cerevisiae mlh1 rad18 strain growth inhibition, active compounds read high
# Procedure, shortened: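 A repair-deficient yeast strain is exposed to test compound, and growth is scored relative to vehicle-treated controls.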
# [16] = NCI Yeast Anticancer Drug Screen. Data for the rad18 strain (AID 177); conditions: S. cerevisiae rad18 mutant growth inhibition, active compounds read high
# Procedure, shortened: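 DNA-repair-defective yeast; compound treatment; growth inhibition scored against vehicle.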
# [17] = at 5.0 µM (retest, dose inferred, filed as 0.5)
# [18] = at 50.0 µM (retest, dose inferred, filed as 5.0)
structure (smiles),measurement,setting,value
Nc1nc(F)nc2c1ncn2C1OC(COP(=O)(O)O)C(O)C1O (stereo unspecified),growth inhibition,[1]; at 1.2 µM,2%
same,growth inhibition,[1]; at 3.7 µM,5%
same,growth inhibition,[1]; at 11.0 µM,12%
same,growth inhibition,[1]; at 33.0 µM,22%
same,growth inhibition,[1]; at 100.0 µM,52%
same,growth inhibition,[2]; at 1.2 µM,1%
same,growth inhibition,[2]; at 3.7 µM,1%
same,growth inhibition,[2]; at 11.0 µM,2%
same,growth inhibition,[2]; at 33.0 µM,5%
same,growth inhibition,[2]; at 100.0 µM,2%
same,growth inhibition,[3]; at 1.2 µM,3%
same,growth inhibition,[3]; at 3.7 µM,12%
same,growth inhibition,[3]; at 11.0 µM,26%
same,growth inhibition,[3]; at 33.0 µM,43%
same,growth inhibition,[3]; at 100.0 µM,67%
same,growth inhibition,[4]; at 1.2 µM,-3%
same,growth inhibition,[4]; at 3.7 µM,0%
same,growth inhibition,[4]; at 11.0 µM,2%
same,growth inhibition,[4]; at 33.0 µM,5%
same,growth inhibition,[4]; at 100.0 µM,12%
same,growth inhibition,[5]; at 1.2 µM,3%
same,growth inhibition,[5]; at 3.7 µM,9%
same,growth inhibition,[5]; at 11.0 µM,18%
same,growth inhibition,[5]; at 33.0 µM,32%
same,growth inhibition,[5]; at 50.0 µM,11.1%
same,growth inhibition,[5]; at 100.0 µM,61%
same,growth inhibition,[6]; at 1.2 µM,1%
same,growth inhibition,[6]; at 3.7 µM,7%
same,growth inhibition,[6]; at 11.0 µM,13%
same,growth inhibition,[6]; at 33.0 µM,27%
same,growth inhibition,[6]; at 50.0 µM,4.2%
same,growth inhibition,[6]; at 100.0 µM,87% (active)
same,growth inhibition,[7]; at 1.2 µM,-1%
same,growth inhibition,[7]; at 3.7 µM,-2%
same,growth inhibition,[7]; at 11.0 µM,2%
same,growth inhibition,[7]; at 33.0 µM,5%
same,growth inhibition,[7]; at 100.0 µM,19%
same,growth inhibition,[8]; at 50.0 µM,-1.15%
same,growth inhibition,[9]; at 1.2 µM,-4%
same,growth inhibition,[9]; at 3.7 µM,-5%
same,growth inhibition,[9]; at 11.0 µM,-5%
same,growth inhibition,[9]; at 33.0 µM,-5%
same,growth inhibition,[9]; at 100.0 µM,-2%
same,growth inhibition,[10]; at 50.0 µM,-3.75%
same,growth inhibition,[11]; at 1.2 µM,-8%
same,growth inhibition,[11]; at 3.7 µM,-8%
same,growth inhibition,[11]; at 11.0 µM,-3%
same,growth inhibition,[11]; at 33.0 µM,-10%
same,growth inhibition,[11]; at 50.0 µM,-29.9%
same,growth inhibition,[11]; at 100.0 µM,-1%
same,growth inhibition,[12]; at 1.2 µM,-2%
same,growth inhibition,[12]; at 3.7 µM,1%
same,growth inhibition,[12]; at 11.0 µM,1%
same,growth inhibition,[12]; at 33.0 µM,6%
same,growth inhibition,[12]; at 100.0 µM,18%
same,growth inhibition,[13]; at 1.2 µM,0%
same,growth inhibition,[13]; at 3.7 µM,2%
same,growth inhibition,[13]; at 11.0 µM,5%
same,growth inhibition,[13]; at 33.0 µM,9%
same,growth inhibition,[13]; at 100.0 µM,19%
same,growth inhibition,[14]; at 1.2 µM,18%
same,growth inhibition,[14]; at 3.7 µM,30%
same,growth inhibition,[14]; at 11.0 µM,39%
same,growth inhibition,[14]; at 33.0 µM,47%
same,growth inhibition,[14]; at 100.0 µM,53%
same,growth inhibition,[15]; at 50.0 µM,-26.4%
same,growth inhibition,[16]; at 1.2 µM,-2%
same,growth inhibition,[16]; at 3.7 µM,-1%
same,growth inhibition,[16]; at 11.0 µM,1%
same,growth inhibition,[16]; at 33.0 µM,5%
same,growth inhibition,[16]; at 100.0 µM,19%
Clc1c(Cl)c(Cl)c2n[nH]nc2c1Cl,growth inhibition,[1]; at 1.2 µM,-30%
same,growth inhibition,[1]; at 3.7 µM,-11%
same,growth inhibition,[1]; at 11.0 µM,-20%
same,growth inhibition,[1]; at 33.0 µM,-12%
same,growth inhibition,[1]; at 100.0 µM,65%
same,growth inhibition,[2]; at 1.2 µM,-23%
same,growth inhibition,[2]; at 3.7 µM,-16%
same,growth inhibition,[2]; at 11.0 µM,-9%
same,growth inhibition,[2]; at 33.0 µM,14%
same,growth inhibition,[2]; at 100.0 µM,87% (active)
same,growth inhibition,[3]; at 1.2 µM,-62%
same,growth inhibition,[3]; at 3.7 µM,-51%
same,growth inhibition,[3]; at 11.0 µM,-28%
same,growth inhibition,[3]; at 33.0 µM,18%
same,growth inhibition,[3]; at 100.0 µM,20%
same,growth inhibition,[4]; at 1.2 µM,-23%
same,growth inhibition,[4]; at 3.7 µM,-12%
same,growth inhibition,[4]; at 11.0 µM,-5%
same,growth inhibition,[4]; at 33.0 µM,6%
same,growth inhibition,[4]; at 100.0 µM,86% (active)
same,growth inhibition,[5]; at 1.2 µM,-13%
same,growth inhibition,[5]; at 3.7 µM,-21%
same,growth inhibition,[5]; [17],100% (active)
same,growth inhibition,[5]; at 11.0 µM,-9%
same,growth inhibition,[5]; at 33.0 µM,14%
same,growth inhibition,[5]; [18],100% (active)
same,growth inhibition,[5]; at 50.0 µM,60.1%
same,growth inhibition,[5]; at 100.0 µM,75% (active)
same,growth inhibition,[6]; at 1.2 µM,-6%
same,growth inhibition,[6]; at 3.7 µM,-20%
same,growth inhibition,[6]; [17],100% (active)
same,growth inhibition,[6]; at 11.0 µM,-21%
same,growth inhibition,[6]; at 33.0 µM,9%
same,growth inhibition,[6]; [18],100% (active)
same,growth inhibition,[6]; at 50.0 µM,54.8%
same,growth inhibition,[6]; at 100.0 µM,82% (active)
same,growth inhibition,[7]; at 1.2 µM,-9%
same,growth inhibition,[7]; at 3.7 µM,-19%
same,growth inhibition,[7]; at 11.0 µM,-9%
same,growth inhibition,[7]; at 33.0 µM,11%
same,growth inhibition,[7]; at 100.0 µM,94% (active)
same,growth inhibition,[8]; [17],-17%
same,growth inhibition,[8]; [18],78% (active)
same,growth inhibition,[9]; at 1.2 µM,-7%
same,growth inhibition,[9]; at 3.7 µM,-10%
same,growth inhibition,[9]; at 11.0 µM,1%
same,growth inhibition,[9]; at 33.0 µM,21%
same,growth inhibition,[9]; at 100.0 µM,76% (active)
same,growth inhibition,[10]; [17],57%
same,growth inhibition,[10]; [18],57%
same,growth inhibition,[11]; at 1.2 µM,-21%
same,growth inhibition,[11]; at 3.7 µM,-18%
same,growth inhibition,[11]; [17],-11%
same,growth inhibition,[11]; at 11.0 µM,-10%
same,growth inhibition,[11]; at 33.0 µM,15%
same,growth inhibition,[11]; [18],73% (active)
same,growth inhibition,[11]; at 100.0 µM,87% (active)
same,growth inhibition,[12]; at 1.2 µM,-24%
same,growth inhibition,[12]; at 3.7 µM,-18%
same,growth inhibition,[12]; at 11.0 µM,-7%
same,growth inhibition,[12]; at 33.0 µM,-3%
same,growth inhibition,[12]; at 100.0 µM,94% (active)
same,growth inhibition,[13]; at 1.2 µM,-59%
same,growth inhibition,[13]; at 3.7 µM,-52%
same,growth inhibition,[13]; at 11.0 µM,-33%
same,growth inhibition,[13]; at 33.0 µM,14%
same,growth inhibition,[13]; at 100.0 µM,75% (active)
same,growth inhibition,[14]; at 1.2 µM,-40%
same,growth inhibition,[14]; at 3.7 µM,-26%
same,growth inhibition,[14]; at 11.0 µM,-12%
same,growth inhibition,[14]; at 33.0 µM,30%
same,growth inhibition,[14]; at 100.0 µM,91% (active)
same,growth inhibition,[15]; [17],100% (active)
same,growth inhibition,[15]; [18],100% (active)
same,growth inhibition,[15]; at 50.0 µM,37.5%
same,growth inhibition,[16]; at 1.2 µM,-29%
same,growth inhibition,[16]; at 3.7 µM,-38%
same,growth inhibition,[16]; at 11.0 µM,-25%
same,growth inhibition,[16]; at 33.0 µM,4%
same,growth inhibition,[16]; at 100.0 µM,57%
